The values below come from PubChem BioAssay (EPA / NIEHS).

Some compounds were tested as several samples or in several runs, with calls that do not always agree. The source made the active and inactive calls. Rule for the calls: active = hit-call score of the fitted dose curve at least 0.9, where 1 is the maximum; inactive = score below 0.9.

This experiment can be described thus: ATG_EGR_CIS: Attagene CIS-FACTORIAL HepG2 Assay for human Early Growth Response 1 (EGR1) (AID 2282938). The following applies: HepG2 Attagene CIS-FACTORIAL EGR reporter mRNA; actives raise or lower the signal. How it is done:
ATG_CIS is a cell-based, multiplexed-readout assay that uses HepG2, a human liver cell line, with measurements taken at 24 hours after chemical dosing in a 24-well plate.ATG_EGR_CIS is one of 52 assay component(s) measured or calculated from the ATG_CIS assay. It is designed to make measurements of mRNA induction, a form of inducible reporter, as detected with fluorescence intensity signals by Reverse transcription polymerase chain reaction (RT-PCR) and Capillary electrophoresis technology.Data from the assay component ATG_EGR_CIS was analyzed into 1 assay endpoint. This assay endpoint, ATG_EGR_CIS, was analyzed with bidirectional fitting relative to DMSO as the negative control and baseline of activity. Using a type of inducible reporter, measures of mRNA for gain or loss-of-signal activity can be used to understand the reporter gene at the transcription factor-level as they relate to the gene EGR1. Furthermore, this assay endpoint can be referred to as a primary readout, because this assay has produced multiple assay endpoints where this one serves a reporter gene function. To generalize the intended target to other relatable targets, this assay endpoint is annotated to the dna binding intended target family, where the subfamily is zinc finger.
Human liver HepG2 cells are transiently transfected with multiple reporter transcription units (MRTUs) in 6-well plates using FuGene 6 reagent (Roche; 3 ml FuGene/1 mg DNA). The MRTU constructs are regulated by a cis-regulating element (promoter). […] A major difference between the CIS and TRANS system is that in CIS activities of endogenous TFs are measured, whereas the TRANS assay evaluates changes in activities of exogenous, chimeric NR-Gal4 proteins. […] At the end of 24 hour incubation, total RNA was isolated using TriZol reagent (Invitrogen). The isolated RNA is then reverse-transcribed using oligo(dT) primer and Mo-MLV reverse transcriptase (Invitrogen) with DNAse I (Ambion) treatment for 30 min. The one-tenth of the produced cDNA was amplified by PCR using Taq DNA polymerase (Invitrogen) and two reporter sequence-specific primers. The PCR products were fluorescently labeled by primer extension with 6-arboxyfluorescein (6-FAM) 5'-labeled reporter sequence-specific primer (2 min at 95 C, 20 s at 68 C and 10 min at 72 C) and these products were digested with 5U of HpaI (New England Biolabs) for 2h at 37 C. The fragments were purified using Qiaquick PCR columns (Qiagen), analyzed on an ABI 3130xL genetic analyzer (Applied Biosystems) with peak positions identified by using a set of X-rhodamine (ROX)-labeled MapMarker1000 molecular weight standards (BioVentures). The raw capillary electrophoresis data was processed using Attagraph software (Attagene).
For `OC[C@H]1O[C@@](CO)(O[C@H]2O[C@H](CO)[C@@H](O)[C@H](O)[C@H]2O)[C@@H](O)[C@@H]1O`, the call was inactive. `C[C@]12C=CC(=O)C=C1CC[C@H]1[C@@H]3C[C@@H](O)[C@](O)(C(=O)CO)[C@@]3(C)C[C@H](O)[C@@]12F`: the compound was called inactive. On the same count and under the same terms, the value for `O=C1CN(N=Cc2ccc([N+](=O)[O-])o2)C(=O)N1` was “inactive”. Same read-out and setting: to `NCC(F)(F)C(F)(F)C(F)(F)C(F)(F)F` belongs “inactive”. The AC50 is the concentration at which the activity in the assay is half-maximal. For `COc1cc(C(C)C)c2c(c1)S(=O)(=O)N(COc1cc(=O)n3cccc(OCCN4CCCCC4)c3n1)C2=O`, the AC50 was 2.75 µM (active).

On to `FC(F)C(F)(F)COCC1CO1` (stereo not given), for which the outcome was inactive. With `CCCOc1ccc(S(=O)(=O)N2CCN(CC)CC2)cc1-c1nc2c(CC)n(Cc3ccccn3)nc2c(=O)[nH]1`, the AC50 was 22.2 µM (active). `CCCc1ccccc1`: the result was inactive. For `FC(F)(F)C(F)(F)C(F)(F)C(F)(F)C(F)(F)C(F)(F)I`, the compound was classed as inactive.

Take `Cc1ccc(S(=O)(=O)NC(=O)NN2CCCCCC2)cc1`: the call was inactive.

For the compound `O=C(O)c1ccc2c(c1)nc(C(=O)NC1CCN(C3CC3)CC1)n2Cc1cc(-c2ccc(Cl)s2)on1`, the compound was called inactive.

As to `COCc1nnc(-c2ccc[n+]([O-])c2)n1-c1c(Cl)c(Cl)cc2[nH]c(=O)c(=O)[nH]c12`, the result was inactive. With `CC(C)c1nnc2ccc(-c3ocnc3-c3cc(F)ccc3F)cn12`, the compound was called inactive.

For the compound `CCCCCCOC(=O)CC(CC(=O)OCCCCCC)(OC(=O)CCC)C(=O)OCCCCCC`, the outcome was inactive. `O=S1(=O)CCCO1`: the result was inactive. Still for that read-out and setting: to `CCCCCCCCN(C)C` belongs “inactive”; to `C=CN1CCCC1=O`, “inactive”. With `OCc1c[nH]c2ccccc12`, the outcome was inactive. Still for that read-out and setting: the value for `C[Si](C)(C)C(F)(F)C(F)(F)C(F)(F)F` was “inactive”. Turning to `OC(Cn1cncn1)(Cn1cncn1)c1ccc(F)cc1F`, the compound was called inactive. Regarding `c1ccc(C(O[C@@H]2CCCN(CCc3ccc4c(c3)OCO4)C2)c2ccccc2)cc1`, the AC50 is 33 µM (active).

For `CCc1cccc(CC)c1N`, the result was inactive. Turning to `O=c1[nH]cnc2c1ncn2[C@H]1CC[C@@H](CO)O1`, the result was inactive. As for `O=C(N[C@H](CO)[C@H](O)c1ccc([N+](=O)[O-])cc1)C(Cl)Cl`, the compound was classed as inactive.

Turning to `OCCC(F)(F)C(F)(F)C(F)(F)C(F)(F)F`, the outcome was inactive. On the same count and under the same terms, to `OCC(CO)(CO)CO` belongs “inactive”; to `Cc1ncc([C@@H](CCCCCCc2ccc3c(n2)NCCC3)CC(=O)O)cn1`, “inactive”; to `CC(C)CCCCCCOC(=O)C1CCCCC1C(=O)OCCCCCCC(C)C` (stereo not given), “inactive”.

As for `c1ccc2ncccc2c1`, the call was inactive. As for `Cc1nccn1-c1ccc(Sc2cccc(C3(C(N)=O)CCOCC3)c2)cc1`, the AC50 is 4.56 µM (active). For `O=C(Cl)C(F)(F)C(F)(F)C(F)(F)C(=O)Cl`, the compound was classed as inactive. For the compound `OC(O)(C(F)C(O)(O)C(F)(F)F)C(F)(F)F`, the outcome was inactive. With `Cn1c(=O)c2[nH]cnc2n(C)c1=O`, the result was inactive.

Consider `NNC(=O)c1ccncc1`, for which the result was inactive. Regarding `O=C(NO)C1(NS(=O)(=O)c2ccc(Oc3ccc(F)cc3)cc2)CCOCC1`, the compound was classed as inactive. Consider `FC(F)=C(F)C(F)(F)C(F)(F)C(F)(F)C(F)(F)C(F)(F)C(F)(F)F`, for which the compound was called inactive. Regarding `OCCNCCO`, the compound was classed as inactive.

Regarding `O=C(O)CO`, the result was inactive. As for `CCCCCCCC1CCC(=O)O1` (stereo not given), the compound was classed as inactive. In the case of `CCn1nc(C)c2c1C(=O)NCC(c1ccc(O)cc1)=N2`, the compound was called inactive.
